40 compounds from PubChem BioAssay AID493169 (National Center for Advancing Translational Sciences (NCATS), 2011) can be followed below.

Structures are written as SMILES. Inconclusive results are not listed. Where a call stands in place of a potency, no number is given. Activity calls are given as the source filed them. Calls follow the shape of the dose curve; as a rule, active = well fitted inhibition curve with a large enough effect; inconclusive = small, poorly fitted or top-dose-only effect; inactive = flat fitted curve, though single readings scatter.
Potency is read from the fitted curve at half-maximal effect.

A short description of the assay: CHOP2 Reporter Counterscreen Assay for Inhibitors of Ubiquitin-specific Protease USP2a.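 Also: activated enterokinase alone at 50 pM in a cell-free format rather than USP2a or CHOP2; nearly all actives have a fitted effect of over 55% in size.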 The settings on record: purified enterokinase, fluorogenic substrate, 485/531 nm; series mostly up to 38.3 µM. An outline of the steps: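 Cell-free counterscreen with pre-activated enterokinase alone (50 pM final) in 20mM Tris-HCl pH 8.0, 2mM CaCl2, 2mM beta-mercaptoethanol, 0.05% CHAPS; compound preincubation 30 min RT, reporter substrate 25nM final, fluorescence read after 10 min (Ex 485/Em 531).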
As to `Cc1nc2cc3ccccc3cc2c(=O)[nH]1`, the Potency result is “inactive”.

For `N#Cc1cc(Sc2ccccn2)c(Sc2ccccn2)cc1C#N`, the Potency entry is “inactive”.

Take `CCOC(=O)c1ccc(NC(=O)C2=C(C)Nc3nc(CCCO)nn3C2c2cccc(C)c2)cc1` (stereo not given): the Potency entry was “inactive”.

As for `O=C1/C(=C/C=C/c2ccco2)SC(=S)N1NS(=O)(=O)c1ccccc1`, the Potency was 3.55 µM (active).

`CCc1c(O)nc(SCC(=O)Nc2ccccc2OC)[nH]c1=O`: the Potency result was “inactive”.

`CCOC(=O)CCCNC(=O)COC(=O)c1cccc(C)c1O`: the Potency result is “inactive”.

Take `CN(C)S(=O)(=O)c1ccc(C(=O)NCCN=C2NS(=O)(=O)c3ccccc32)cc1`: the Potency entry is “inactive”.

`Cc1ccc(C)n1NC(=O)c1ccccc1O`: the Potency entry was “inactive”.

Regarding `CCCOC(=O)CCCCC1SCC(NC(=O)OC)C1NC(=O)OC` (stereo not given), the Potency result is “inactive”.

In the case of `Cc1noc(/C=C/NCc2cccnc2)c1S(=O)(=O)N(C)CC(=O)N1CCc2ccccc21`, the Potency result is “inactive”.

In the case of `CC[C@]12c3[nH]c4cc(-c5ccco5)ccc4c3CCN1C(=O)[C@@H](CC(=O)NC/C=C(\C)CCC=C(C)C)C[C@@H]2C(=O)N1CCN(C(=O)C2CC2)CC1`, the Potency result is “inactive”.

Consider `CCn1cc(C(=O)N2CCOCC2)c(=O)c2cc(S(=O)(=O)N(C)C)ccc21`, for which the Potency result is “inactive”.

In the case of `CN(C)S(=O)(=O)c1cccc(NC(=S)NNC(=O)c2cc3ccccc3cc2O)c1`, the Potency entry is “inactive”.

As for `CCn1c(COc2ccccc2)nnc1SCC(=O)CC(=O)Nc1ccccc1OC`, the Potency result is “inactive”.

With `CC(C)(C)NC(=O)CSc1nc(O)cc(=O)n1-c1ccccc1F`, the Potency result was “inactive”.

As for `CCCCOC1(c2ccccc2)NC(=S)NN=C1c1ccccc1` (stereo not given), the Potency entry is “inactive”.

As for `CCn1c2ccccc2c2nc3ccccc3nc21`, the Potency result was “inactive”.

Turning to `CCOC(=O)C1CCN(C(=O)COC(=O)c2c(C)c(CC)nc3ccccc23)CC1`, the Potency entry was “inactive”.

`C=CCn1c(Br)nc2c1c(=O)n(C)c(=O)n2C`: the Potency result was “inactive”.

Consider `C#CCOCCOCCOCCNc1nc(N2CCN(C(=O)CCCCCCCCCCNC(=O)Cn3cc(CCCCCN)nn3)CC2)nc(N2CCN(C(=O)CCCCCCCCCCNC(=O)[C@H](CO)n3cc(CCCCCN)nn3)CC2)n1`, for which the Potency was 11.2 µM (active).

As to `COc1c(/C=C2\SC(=Nc3ccccc3Cl)NC2=O)cccc1[N+](=O)[O-]`, the Potency entry is “inactive”.

For `COc1cccc(NC(=O)c2ccccc2-c2nc(-c3cccc(C)c3)no2)c1`, the Potency entry is “inactive”.

With `Cc1ccc(NC(=O)c2onc(C)c2Cl)cc1`, the Potency result was “inactive”.

On to `Cc1cc(C)c2c(N=CN(C)C)c(C(=O)N3CCN(c4ncccn4)CC3)sc2n1`, for which the Potency entry was “inactive”.

As for `COc1ccc(C(=O)C[N+]2(C)CCOCC2)cc1`, the Potency result is “inactive”.

Turning to `O=C(COC(=O)c1c2c(nc3ccccc13)/C(=C/c1ccco1)CC2)NC1CCCC1`, the Potency is 2 µM (active).

As to `Cc1noc(NS(=O)(=O)c2ccc(N/C=C\C(=O)c3cccc4ccccc34)cc2)c1C`, the Potency result is “inactive”.

Turning to `O=C(c1ccc(CS(=O)(=O)c2ccc(Br)cc2)o1)N1CCCC1`, the Potency entry was “inactive”.

For the compound `CCCCC1CCC(C(=O)Nc2ccc(S(=O)(=O)Nc3nccs3)cc2)CC1` (stereo not given), the Potency entry was “inactive”.

Regarding `COc1ccc(O)c(-c2cc(-c3ccc(F)cc3)n[nH]2)c1`, the Potency entry is “inactive”.

As to `CCN(CC)CCNc1nc(-c2ccccc2)c2c(c1C#N)CC(C)(C)OC2`, the Potency entry is “inactive”.

Regarding `Nc1nc(NCCO)nc(NCC2CCCO2)c1[N+](=O)[O-]` (stereo not given), the Potency result is “inactive”.

`Fc1ccc(-c2nnn(Cc3nc4ccccc4s3)n2)cc1`: the Potency entry was “inactive”.

Turning to `C=CC#CC[N+]1(CC#Cc2ccccc2)CCOCC1`, the Potency was 2.24 µM (active).

As to `C#CCOCCOCCOCCNc1nc(N2CCN(C(=O)CCCCCCCCCCNC(=O)[C@H](CO)n3cc(CCCSC)nn3)CC2)nc(N2CCN(C(=O)CCCCCCCCCCNC(=O)[C@H](CCCN=C(N)N)n3cc(C[C@@H](C)CC)nn3)CC2)n1`, the Potency was 3.98 µM (active).

Turning to `COc1ccc2cc(CN(C(=O)Nc3ccccc3)C3CCCC3)c(=O)[nH]c2c1`, the Potency result is “inactive”.

As to `CCOc1ccc2[nH]c(=O)c(CN(Cc3cccs3)Cc3nnnn3C(C)(C)CC)cc2c1`, the Potency entry was “inactive”.

Regarding `C=C(C)COc1ccc(-c2[nH]ncc2Oc2ccccc2OCC)c(O)c1`, the Potency entry is “inactive”.

For `COc1ccc(OCC(=O)NCCNC(=O)c2cccnc2)cc1`, the Potency result was “inactive”.

For the compound `CCOC(=O)C1=CN(Cc2cccc(F)c2)S(=O)(=O)NC1c1ccc(Br)cc1F` (stereo not given), the Potency result is “inactive”.
